# Measured values: PubChem BioAssay (EPA / NIEHS)
# Records with an inconclusive call do not appear. Active and inactive are the calls of the source. Rule for the calls: active = hit-call score of the fitted dose curve at least 0.9, where 1 is the maximum; inconclusive = response in the unintended direction; inactive = score below 0.9.
# Columns and labels:
# [1] = biological target: D(1A) dopamine receptor (Homo sapiens) (UniProt P21728); experiment: NVS_GPCR_hDRD1: NovaScreen (NVS) G Protein-Coupled Receptor Assay for human Dopamine Receptor D1 (DRD1) (AID 2283269)
# How it was run: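 Cell-free radioligand binding to human DRD1 from HEK293 membranes, read 1 h after dosing by filter-based scintillation counting. Loss of signal versus DMSO baseline marks displacement. Primary screen at 25 uM single concentration in duplicate; actives followed up in concentration series.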
# [2] = biological target: human Muscarinic, M4 Receptor, CHRM4 (gene 1132) (UniProt P08173); experiment: NVS_GPCR_hM4: NovaScreen (NVS) G Protein-Coupled Receptor Assay for human Muscarinic, M4 Receptor (AID 2283274)
# How it was run: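 Filter-based scintillation counting of radioligand bound to CHO-expressed human M4 preparations after 1 h; loss of signal fitted versus DMSO. Initial duplicate testing at 25 uM, concentration-response follow-up for actives.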
# [3] = biological target: Muscarinic acetylcholine receptor M5 (Homo sapiens) (UniProt P08912); experiment: NVS_GPCR_hM5: NovaScreen (NVS) G Protein-Coupled Receptor Assay for human Muscarinic, M5 Receptor (AID 2283275)
# How it was run: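 Chemicals passing a primary duplicate screen at 25 uM were run as singleton concentration series, maximum 50 uM. Displacement of a specific radioligand from CHO-extracted receptor was read by filter scintillation after 1 h, relative to DMSO.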
# [4] = biological target: human Neurokinin, NK2 Receptor, TACR2 (gene 6865) (UniProt P21452); experiment: NVS_GPCR_hNK2: NovaScreen (NVS) G Protein-Coupled Receptor Assay for human Neurokinin, NK2 Receptor (AID 2283278);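 note: actives reduce bound radioligand signal relative to DMSO baseline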
# How it was run: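 CHO-derived membrane protein, radioligand displacement, filter scintillation read at 4 h post-dose. Single-point 25 uM in duplicate, then concentration series for actives; DMSO as negative control.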
# [5] = tested on: rabbit Platelet Activating Factor Receptor (PAF), gene 100354046; experiment: NVS_GPCR_rabPAF: NovaScreen (NVS) G Protein-Coupled Receptor Assay for rabbit Platelet Activating Factor Receptor (PAF) (AID 2283287)
# How it was run: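 Rabbit platelet membrane preparation; radioligand displacement read by filter-based scintillation counting 1 h after dosing, loss of signal versus DMSO. Primary screen in duplicate at 25 uM, actives followed up in concentration series.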
# [6] = tested on: 5-hydroxytryptamine receptor 2C (pig); experiment: NVS_GPCR_p5HT2C: NovaScreen (NVS) G Protein-Coupled Receptor Assay for pig Serotonin, 5-Hydroxytryptamine Receptor 2C (5HT2C) (AID 2283288)
# How it was run: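 Radioligand displacement on membranes from pig choroid plexus, detected by filter scintillation counting after 1 h. Tested first at a single 25 uM in duplicate, then in concentration-response for actives; DMSO served as baseline.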
# [7] = biological target: Muscarinic acetylcholine receptor M2 (Homo sapiens) (UniProt P08172); experiment: NVS_GPCR_hM2: NovaScreen (NVS) G Protein-Coupled Receptor Assay for human Muscarinic, M2 Receptor (AID 2283273)
# How it was run: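 Radioligand competition binding, cell-free, receptor from CHO; 1 h incubation; scintillation detection. Primary testing at 25 uM in duplicate.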
# [8] = biological target: human Thromboxane A2 Receptor (TXA2), TBXA2R (gene 6915) (UniProt P21731); experiment: NVS_GPCR_hTXA2: NovaScreen (NVS) G Protein-Coupled Receptor Assay for human Thromboxane A2 Receptor (TXA2) (AID 2283282);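 note: actives reduce bound radioligand signal relative to DMSO baseline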
# How it was run: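 Cell-free radioligand binding on membrane protein from human platelets; radioligand displacement read by filter-based scintillation counting after 1 h. Primary screen in duplicate at 25 uM, actives then run in concentration series; loss of signal versus DMSO.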
# [9] = biological target: human Neurotensin Receptor (NTS), NTSR1 (gene 4923) (UniProt P30989); experiment: NVS_GPCR_hNTS: NovaScreen (NVS) G Protein-Coupled Receptor Assay for human Neurotensin Receptor (NTS) (AID 2283279)
# How it was run: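 Compounds competed with a radiolabelled ligand for binding to CHO-derived human neurotensin receptor; bound signal counted after filtration, 1 h. Screened first at a single concentration of 25 uM in duplicate, then concentration series to 50 uM maximum for actives.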
# [10] = biological target: human Purinergic Receptor P2Y, P2RY1 (gene 5028) (UniProt P47900); experiment: NVS_GPCR_hPY2: NovaScreen (NVS) G Protein-Coupled Receptor Assay for human Purinergic Receptor P2Y (AID 2283281)
# How it was run: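 Filtration scintillation readout of radioligand displacement on U937 extract, measured 1 h post-dosing. Single 25 uM duplicate screen, then singleton concentration series to 50 uM for chemicals passing threshold; DMSO as baseline.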
# [11] = biological target: Muscarinic acetylcholine receptor M3 (Homo sapiens) (UniProt P20309); experiment: NVS_GPCR_hM3: NovaScreen (NVS) G Protein-Coupled Receptor Assay for human Muscarinic, M3 Receptor (AID 2283272)
# How it was run: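 Radioligand displacement binding on human M3 receptor in CHO-derived membranes, 1 h incubation, filter-based scintillation counting. Primary screen in duplicate at 25 uM; actives followed up in concentration series; loss of signal versus DMSO.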
# [12] = biological target: rat Serotonin, 5-Hydroxytryptamine Receptor 1 (5HT1), Non-Selective Binding, Htr1a (gene 24473) (UniProt P19327); experiment: NVS_GPCR_r5HT1_NonSelective: NovaScreen (NVS) G Protein-Coupled Receptor Assay for rat Serotonin, 5-Hydroxytryptamine Receptor 1 (5HT1), Non-Selective Binding (AID 2283286)
# How it was run: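 Binding of a radioligand to rat cortex membranes is read by filtration and scintillation counting after 1 h. Compounds were screened at 25 uM in duplicate. Actives were then titrated to a top of 50 uM. DMSO is the baseline.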
# [13] = biological target: human Vasopressin 1A Receptor (V1A), AVPR1A (gene 552) (UniProt P37288); experiment: NVS_GPCR_hV1A: NovaScreen (NVS) G Protein-Coupled Receptor Assay for human Vasopressin 1A Receptor (V1A) (AID 2283284)
# How it was run: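 Single-concentration duplicate screen at 25 uM, with concentration-response follow-up (top 50 uM) for actives. The assay measured displacement of a radioligand from human platelet-derived receptor after 1.5 h, detected by filtration and scintillation counting.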
# [14] = biological target: Neuropeptide Y receptor type 2 (Homo sapiens) (UniProt P49146); experiment: NVS_GPCR_hNPY2: NovaScreen (NVS) G Protein-Coupled Receptor Assay for human Neuropeptide Receptor Y2 (NPY2) (AID 2283277)
# How it was run: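 Chemicals were first tested in duplicate at 25 uM, then actives in singleton concentration series to 50 uM. Tracer binding to SK-N-MC-derived protein measured cell-free after 1 h via filter scintillation; signal loss relative to DMSO.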
# [15] = biological target: human Neuropeptide Receptor Y1 (NPY1), NPY1R (gene 4886) (UniProt P25929); experiment: NVS_GPCR_hNPY1: NovaScreen (NVS) G Protein-Coupled Receptor Assay for human Neuropeptide Receptor Y1 (NPY1) (AID 2283276)
# How it was run: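 Displacement of specific radioligand from NPY1 receptor of SK-N-MC origin, read by filtration and scintillation after 1 h. Compounds first tested at 25 uM in duplicate, then actives in concentration series; signal loss relative to DMSO.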
# [16] = biological target: Muscarinic acetylcholine receptor M1 (Homo sapiens) (UniProt P11229); experiment: NVS_GPCR_hM1: NovaScreen (NVS) G Protein-Coupled Receptor Assay for human Muscarinic, M1 Receptor (AID 2283270)
# How it was run: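 Actives from a duplicate 25 uM single-point screen were retested in concentration series. Binding measured as displacement of a radioligand from CHO-derived receptor preparation, 1 h incubation, filtration and scintillation counting, analysed as signal loss against DMSO.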
# [17] = biological target: human Leukotriene B4 Receptor 1 (LTB4-BLT1), LTB4R (gene 1241) (UniProt Q15722); experiment: NVS_GPCR_hLTB4_BLT1: NovaScreen (NVS) G Protein-Coupled Receptor Assay for human Leukotriene B4 Receptor 1 (LTB4-BLT1) (AID 2283271)
# How it was run: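 Cell-free human neutrophil receptor preparation, 1 h exposure, radioligand binding read by filter scintillation counting. Single 25 uM duplicate screen, then concentration series topping at 50 uM; binding loss scored against DMSO baseline.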
# [18] = biological target: human Opioid Receptor Delta 1 (Opiate D1), OPRD1 (gene 4985) (UniProt P41143); experiment: NVS_GPCR_hOpiate_D1: NovaScreen (NVS) G Protein-Coupled Receptor Assay for human Opioid Receptor Delta 1 (Opiate D1) (AID 2283280)
# How it was run: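 Membrane preparations from CHO cells bearing the human receptor were incubated 1 h with test chemical, and bound radioligand was counted after filtration. Actives from 25 uM duplicate screening were retested in concentration-response.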
# [19] = biological target: human Orphanin, Opioid Related Nociceptin Receptor 1 (ORL1), OPRL1 (gene 4987) (UniProt P41146); experiment: NVS_GPCR_hORL1: NovaScreen (NVS) G Protein-Coupled Receptor Assay for human Orphanin, Opioid Related Nociceptin Receptor 1 (ORL1) (AID 2283283)
# How it was run: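 Cell-free binding using HEK293-derived receptor protein: radioligand displacement measured by filter scintillation 1 hour after dosing. Primary testing at 25 uM in duplicate, followed by singleton concentration series up to 50 uM; DMSO served as negative control.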
# human Neurokinin, NK2 Receptor, TACR2 (gene 6865), sequence (P21452 whole entry, looked up): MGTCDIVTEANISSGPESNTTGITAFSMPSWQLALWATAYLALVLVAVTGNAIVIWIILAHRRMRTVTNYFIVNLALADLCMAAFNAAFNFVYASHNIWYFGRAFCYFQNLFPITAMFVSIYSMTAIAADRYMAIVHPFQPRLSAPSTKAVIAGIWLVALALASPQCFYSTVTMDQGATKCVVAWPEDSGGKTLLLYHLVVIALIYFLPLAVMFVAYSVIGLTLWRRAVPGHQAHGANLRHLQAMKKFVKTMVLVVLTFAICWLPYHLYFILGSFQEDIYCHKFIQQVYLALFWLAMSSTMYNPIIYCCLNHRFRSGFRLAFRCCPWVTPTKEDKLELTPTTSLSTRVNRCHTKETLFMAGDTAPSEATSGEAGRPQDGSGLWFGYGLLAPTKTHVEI
# human Opioid Receptor Delta 1 (Opiate D1), OPRD1 (gene 4985), sequence (P41143 whole entry, looked up): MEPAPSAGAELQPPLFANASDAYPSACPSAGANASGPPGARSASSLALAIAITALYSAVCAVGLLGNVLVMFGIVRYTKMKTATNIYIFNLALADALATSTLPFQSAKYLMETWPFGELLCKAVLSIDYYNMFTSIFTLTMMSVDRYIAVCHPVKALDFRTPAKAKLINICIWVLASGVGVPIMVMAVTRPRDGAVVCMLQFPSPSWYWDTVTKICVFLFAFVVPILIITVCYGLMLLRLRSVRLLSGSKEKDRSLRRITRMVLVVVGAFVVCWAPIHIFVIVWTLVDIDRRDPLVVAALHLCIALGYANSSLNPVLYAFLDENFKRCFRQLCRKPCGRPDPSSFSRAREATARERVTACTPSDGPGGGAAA
# human Purinergic Receptor P2Y, P2RY1 (gene 5028), sequence (P47900 whole entry, looked up): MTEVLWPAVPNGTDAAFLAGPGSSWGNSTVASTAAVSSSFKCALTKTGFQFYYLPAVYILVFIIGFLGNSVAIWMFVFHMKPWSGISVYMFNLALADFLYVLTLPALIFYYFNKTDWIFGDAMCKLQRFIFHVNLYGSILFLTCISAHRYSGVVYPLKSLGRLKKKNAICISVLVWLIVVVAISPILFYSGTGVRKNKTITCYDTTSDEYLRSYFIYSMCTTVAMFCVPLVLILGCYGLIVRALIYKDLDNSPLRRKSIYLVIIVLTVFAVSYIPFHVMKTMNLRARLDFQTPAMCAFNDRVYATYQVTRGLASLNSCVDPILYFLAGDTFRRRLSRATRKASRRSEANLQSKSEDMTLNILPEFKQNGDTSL
# D(1A) dopamine receptor (Homo sapiens), sequence (P21728 whole entry, looked up): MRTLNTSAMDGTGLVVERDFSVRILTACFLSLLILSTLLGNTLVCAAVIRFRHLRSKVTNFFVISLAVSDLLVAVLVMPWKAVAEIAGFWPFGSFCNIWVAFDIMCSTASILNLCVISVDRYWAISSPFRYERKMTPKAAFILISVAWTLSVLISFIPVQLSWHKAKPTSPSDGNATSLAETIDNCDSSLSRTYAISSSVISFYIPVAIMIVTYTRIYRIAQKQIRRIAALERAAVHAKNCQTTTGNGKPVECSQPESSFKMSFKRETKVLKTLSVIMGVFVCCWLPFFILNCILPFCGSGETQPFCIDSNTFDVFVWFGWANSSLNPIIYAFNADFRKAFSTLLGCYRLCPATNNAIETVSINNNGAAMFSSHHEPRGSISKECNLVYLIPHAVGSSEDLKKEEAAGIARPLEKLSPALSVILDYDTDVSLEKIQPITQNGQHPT
# human Thromboxane A2 Receptor (TXA2), TBXA2R (gene 6915), sequence (P21731 whole entry, looked up): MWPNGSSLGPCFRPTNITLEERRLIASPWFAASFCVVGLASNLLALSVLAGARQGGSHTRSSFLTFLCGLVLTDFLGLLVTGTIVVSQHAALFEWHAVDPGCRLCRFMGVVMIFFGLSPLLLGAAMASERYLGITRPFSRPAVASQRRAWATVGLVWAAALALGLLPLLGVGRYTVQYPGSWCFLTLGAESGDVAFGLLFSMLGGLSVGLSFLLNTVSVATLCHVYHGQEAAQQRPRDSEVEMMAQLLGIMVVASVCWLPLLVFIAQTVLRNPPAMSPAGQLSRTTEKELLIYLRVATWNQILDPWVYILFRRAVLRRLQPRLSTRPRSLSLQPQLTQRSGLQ
# human Muscarinic, M4 Receptor, CHRM4 (gene 1132), sequence (P08173 whole entry, looked up): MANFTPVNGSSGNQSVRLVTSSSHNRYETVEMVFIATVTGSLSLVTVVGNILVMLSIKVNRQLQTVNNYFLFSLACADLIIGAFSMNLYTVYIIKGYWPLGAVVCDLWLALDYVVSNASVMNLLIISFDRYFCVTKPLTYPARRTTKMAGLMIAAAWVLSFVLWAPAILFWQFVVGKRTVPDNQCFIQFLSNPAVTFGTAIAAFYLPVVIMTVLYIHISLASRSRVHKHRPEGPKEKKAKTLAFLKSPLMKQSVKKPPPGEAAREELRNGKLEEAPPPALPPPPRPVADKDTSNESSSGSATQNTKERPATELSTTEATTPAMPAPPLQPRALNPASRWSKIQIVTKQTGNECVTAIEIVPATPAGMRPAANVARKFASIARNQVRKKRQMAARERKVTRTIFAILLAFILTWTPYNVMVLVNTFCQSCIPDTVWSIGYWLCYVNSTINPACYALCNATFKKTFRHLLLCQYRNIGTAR
# Muscarinic acetylcholine receptor M2 (Homo sapiens), sequence (P08172 whole entry, looked up): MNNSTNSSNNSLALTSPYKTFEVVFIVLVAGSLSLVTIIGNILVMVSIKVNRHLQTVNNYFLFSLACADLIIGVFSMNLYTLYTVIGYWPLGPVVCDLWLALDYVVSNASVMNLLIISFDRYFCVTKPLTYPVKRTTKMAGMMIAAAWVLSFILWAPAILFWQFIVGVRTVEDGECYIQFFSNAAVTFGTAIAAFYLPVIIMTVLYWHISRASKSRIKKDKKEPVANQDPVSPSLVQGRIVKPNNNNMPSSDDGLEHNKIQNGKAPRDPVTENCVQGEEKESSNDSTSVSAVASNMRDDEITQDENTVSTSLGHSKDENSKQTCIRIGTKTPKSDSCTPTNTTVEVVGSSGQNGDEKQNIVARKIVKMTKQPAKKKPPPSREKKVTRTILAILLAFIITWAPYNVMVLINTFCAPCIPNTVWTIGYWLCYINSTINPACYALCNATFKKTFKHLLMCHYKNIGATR
# Neuropeptide Y receptor type 2 (Homo sapiens), sequence (P49146 whole entry, looked up): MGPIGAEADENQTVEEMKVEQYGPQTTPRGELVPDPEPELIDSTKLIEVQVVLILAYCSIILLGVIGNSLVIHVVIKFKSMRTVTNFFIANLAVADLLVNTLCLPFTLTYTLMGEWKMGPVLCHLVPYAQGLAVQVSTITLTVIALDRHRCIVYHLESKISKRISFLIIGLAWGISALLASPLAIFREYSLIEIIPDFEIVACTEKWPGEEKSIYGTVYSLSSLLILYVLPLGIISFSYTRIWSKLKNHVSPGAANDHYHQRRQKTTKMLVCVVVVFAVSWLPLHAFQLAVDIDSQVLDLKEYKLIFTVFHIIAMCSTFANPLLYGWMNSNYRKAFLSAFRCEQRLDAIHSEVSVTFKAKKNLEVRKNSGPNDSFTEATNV
# Muscarinic acetylcholine receptor M5 (Homo sapiens), sequence (P08912 whole entry, looked up): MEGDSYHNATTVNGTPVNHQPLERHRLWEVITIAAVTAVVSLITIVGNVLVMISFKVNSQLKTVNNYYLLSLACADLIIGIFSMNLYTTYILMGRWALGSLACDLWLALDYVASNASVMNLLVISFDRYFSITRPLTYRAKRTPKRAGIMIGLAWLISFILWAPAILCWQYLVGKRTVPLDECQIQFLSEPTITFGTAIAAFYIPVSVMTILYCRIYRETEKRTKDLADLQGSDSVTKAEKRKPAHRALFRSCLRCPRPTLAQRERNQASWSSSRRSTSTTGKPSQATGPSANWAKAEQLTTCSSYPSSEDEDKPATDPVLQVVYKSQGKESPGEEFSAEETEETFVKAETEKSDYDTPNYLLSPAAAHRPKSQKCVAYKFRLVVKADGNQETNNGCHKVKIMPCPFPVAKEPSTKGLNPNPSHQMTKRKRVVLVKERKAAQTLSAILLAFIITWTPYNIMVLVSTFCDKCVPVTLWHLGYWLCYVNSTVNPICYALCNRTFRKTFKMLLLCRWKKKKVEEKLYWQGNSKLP
# rat Serotonin, 5-Hydroxytryptamine Receptor 1 (5HT1), Non-Selective Binding, Htr1a (gene 24473), sequence (P19327 whole entry, looked up): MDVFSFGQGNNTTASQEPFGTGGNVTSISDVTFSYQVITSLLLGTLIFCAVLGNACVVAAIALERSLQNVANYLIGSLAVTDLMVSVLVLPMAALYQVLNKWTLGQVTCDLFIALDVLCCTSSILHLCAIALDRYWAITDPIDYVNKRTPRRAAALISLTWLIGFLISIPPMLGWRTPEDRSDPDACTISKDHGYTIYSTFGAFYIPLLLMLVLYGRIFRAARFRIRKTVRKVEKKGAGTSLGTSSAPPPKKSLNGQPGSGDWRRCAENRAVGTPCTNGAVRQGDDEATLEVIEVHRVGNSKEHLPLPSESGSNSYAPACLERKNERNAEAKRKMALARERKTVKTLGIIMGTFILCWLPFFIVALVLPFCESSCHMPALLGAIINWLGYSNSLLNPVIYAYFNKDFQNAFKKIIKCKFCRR
# Muscarinic acetylcholine receptor M3 (Homo sapiens), sequence (P20309 whole entry, looked up): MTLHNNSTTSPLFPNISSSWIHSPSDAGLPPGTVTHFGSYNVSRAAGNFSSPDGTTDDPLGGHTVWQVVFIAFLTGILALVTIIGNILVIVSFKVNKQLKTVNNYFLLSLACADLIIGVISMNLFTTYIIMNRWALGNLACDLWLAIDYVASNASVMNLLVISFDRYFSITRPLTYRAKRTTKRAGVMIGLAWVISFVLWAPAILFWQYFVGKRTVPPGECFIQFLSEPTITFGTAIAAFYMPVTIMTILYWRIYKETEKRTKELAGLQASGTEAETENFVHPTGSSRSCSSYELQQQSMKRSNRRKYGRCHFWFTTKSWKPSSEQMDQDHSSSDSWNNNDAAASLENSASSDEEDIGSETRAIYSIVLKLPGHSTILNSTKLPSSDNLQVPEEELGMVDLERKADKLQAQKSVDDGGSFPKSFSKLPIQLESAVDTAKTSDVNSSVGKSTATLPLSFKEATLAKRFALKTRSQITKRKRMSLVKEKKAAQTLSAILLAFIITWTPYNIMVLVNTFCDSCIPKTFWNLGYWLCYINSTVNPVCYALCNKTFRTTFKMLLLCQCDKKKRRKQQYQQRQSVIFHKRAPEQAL
structure (smiles),measurement,setting,value
CN1CCN(Cc2cc(-c3ccc4[nH]c(=O)oc4c3)co2)[C@@H](c2ccc(F)cc2)C1,AC50,[1],5.7 µM (active)
same,AC50,[2],26.7 µM (active)
same,AC50,[3],14.8 µM (active)
same,AC50,[4],35.4 µM (active)
same,outcome,[5],inactive
same,AC50,[6],0.25 µM (active)
CNCc1cc(F)ccc1Oc1ccc(Cl)c(Cl)c1,AC50,[7],25 µM (active)
same,AC50,[2],25 µM (active)
same,outcome,[8],inactive
Cc1oc(-c2ccccc2)nc1CCOc1cccc2c1ccn2CCC(=O)O,AC50,[8],1.33 µM (active)
NCCO,AC50,[9],37.9 µM (active)
O=C(O)CCCCC(=O)O,outcome,[10],inactive
C=CCc1ccc(O)c(OC)c1,outcome,[6],inactive
CC1=C(/C=C/C(C)=C/C=C/C(C)=C/CO)C(C)(C)CCC1,outcome,[1],inactive
same,outcome,[4],inactive
Cc1c(C(=O)O)c(O)cc2c1C(=O)c1c(O)c([C@@H]3O[C@H](CO)[C@@H](O)[C@H](O)[C@H]3O)c(O)c(O)c1C2=O,outcome,[11],inactive
same,outcome,[7],inactive
same,outcome,[2],inactive
same,outcome,[12],inactive
Cc1cccc(Nc2cc(Cl)nc(SCC(=O)O)n2)c1C,AC50,[8],5.03 µM (active)
Cc1cccc(C)c1O,outcome,[9],inactive
same,outcome,[13],inactive
CCCc1cc(=O)[nH]c(=S)[nH]1,outcome,[4],inactive
CCOc1ccc2c(c1)C(C)=CC(C)(C)N2,outcome,[4],inactive
CCCCCCCCCCCC(=O)OC,AC50,[14],6.92 µM (active)
same,outcome,[10],inactive
NC(=O)Cn1c(=O)cc(CCN2CCN(c3nccc4sccc34)CC2)c2ccc(F)cc21,AC50,[1],0.00708 µM (active)
same,AC50,[15],9.95 µM (active)
same,AC50,[4],33.7 µM (active)
same,AC50,[12],0.47 µM (active)
same,AC50,[6],0.00974 µM (active)
CC(=O)OC/C=C(\C)CCC=C(C)C,outcome,[14],inactive
CCCCC(CC)COC(=O)CC(C(=O)OCC(CC)CCCC)S(=O)(=O)O (stereo not drawn),AC50,[1],7.29 µM (active)
same,AC50,[16],34.6 µM (active)
same,AC50,[17],25 µM (active)
same,AC50,[11],39.4 µM (active)
same,AC50,[2],37.6 µM (active)
same,AC50,[3],18 µM (active)
same,AC50,[4],35.7 µM (active)
same,AC50,[18],10.3 µM (active)
same,AC50,[10],7.46 µM (active)
same,AC50,[8],8.9 µM (active)
same,AC50,[19],15.9 µM (active)
same,AC50,[6],32.4 µM (active)
CCc1c(C(=O)NN2CCCCC2)nn(-c2ccc(Cl)cc2Cl)c1-c1ccc(Br)cc1,outcome,[4],inactive
same,outcome,[18],inactive
CC1(C)CC(N=C=O)CC(C)(CN=C=O)C1 (stereo not drawn),outcome,[1],inactive
same,AC50,[7],0.367 µM (active)
same,AC50,[2],2.94 µM (active)
same,outcome,[18],inactive
Nc1ccc2c(c1)C(=O)c1ccccc1C2=O,outcome,[7],inactive
same,AC50,[18],38.4 µM (active)
C[Si]1(C)O[Si](C)(C)O[Si](C)(C)O[Si](C)(C)O1,outcome,[8],inactive
